From PubChem BioAssay (Tox21) come the findings set out here.

SMILES strings stand for the structures. Results filed as inconclusive are left out. A structure can be active in one record and inactive in another. Calls of active or inactive are those of the source. Calls come from the whole dose curve.

Assay [1] addresses Acetylcholinesterase (Homo sapiens) (UniProt P22303). Briefly: Acetylcholinesterase (AChE) small molecule antagonists: colormetric cell-based qHTS assay (AID 1347395). Note: nearly all actives have a fitted effect of over 30% in size. To be noted: SH-SY5Y cells AChE activity, colorimetric (Ellman); series mostly up to 115 µM. Summed up:
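Cells (SH-SY5Y, 2,000 per well) are seeded and left overnight at 37 C. Compound is added for 30 min, then DTNB and acetylthiocholine for a further 90 min at 37 C before absorbance-based thiocholine detection.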
A general note: In qHTS, concentration-response curves come from the screen itself.

For assay [2] the target is unchanged. Briefly: Acetylcholinesterase (AChE) small molecule antagonists: enzyme-based qHTS assay (AID 1347397). Note: nearly all actives have a fitted effect of over 55% in size. Note: potency is the fitted concentration of half-maximal effect. To be noted: Potency: AChE enzyme activity inhibition; outcome: AChE enzyme activity inhibition; series mostly up to 115 µM. Put shortly: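 Human recombinant acetylcholinesterase; substrate acetylthiocholine; thiocholine quantified with DTNB (colorimetric). Compound preincubation 30 min RT; reaction 10 min RT.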

For assay [3] the target is unchanged. In words: Acetylcholinesterase (AChE) small molecule antagonists: fluorescence cell-based qHTS assay (AID 1347398). Note: nearly all actives have a fitted effect of over 50% in size. Note: potency is the fitted concentration of half-maximal effect. To be noted: SH-SY5Y cells; Potency: AChE activity; outcome: AChE activity; series mostly up to 115 µM. Summed up:
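Thiocholine generated from acetylthiocholine by SH-SY5Y cell AChE is detected with Thiolite Green (Ex/Em 490/520 nm) after 40 min at room temperature, following 30 min compound pretreatment at 37 C.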

The target is the same in assay [4]. Briefly: Acetylcholinesterase (AChE) small molecule antagonists: enzyme-based qHTS assay with human liver microsomes (AID 1347399). Note: nearly all actives have a fitted effect of over 60% in size. The conditions noted are these: Potency: qHTS inhibition; outcome: qHTS inhibition; series mostly up to 115 µM. Summed up:
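Recombinant human AChE (50 mU/mL in the enzyme mix) and human liver microsomes (0.25 mg/mL final) were preincubated with compound and NADPH (0.25 mg/mL final) for 30 min at 37 C. Acetylthiocholine/DTNB was then added; thiocholine was read colorimetrically after 10 min at room temperature.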
% is set by controls: 0 for no effect and ±100 for the full control effect.

Acetylcholinesterase (Homo sapiens), sequence (P22303 whole entry, looked up): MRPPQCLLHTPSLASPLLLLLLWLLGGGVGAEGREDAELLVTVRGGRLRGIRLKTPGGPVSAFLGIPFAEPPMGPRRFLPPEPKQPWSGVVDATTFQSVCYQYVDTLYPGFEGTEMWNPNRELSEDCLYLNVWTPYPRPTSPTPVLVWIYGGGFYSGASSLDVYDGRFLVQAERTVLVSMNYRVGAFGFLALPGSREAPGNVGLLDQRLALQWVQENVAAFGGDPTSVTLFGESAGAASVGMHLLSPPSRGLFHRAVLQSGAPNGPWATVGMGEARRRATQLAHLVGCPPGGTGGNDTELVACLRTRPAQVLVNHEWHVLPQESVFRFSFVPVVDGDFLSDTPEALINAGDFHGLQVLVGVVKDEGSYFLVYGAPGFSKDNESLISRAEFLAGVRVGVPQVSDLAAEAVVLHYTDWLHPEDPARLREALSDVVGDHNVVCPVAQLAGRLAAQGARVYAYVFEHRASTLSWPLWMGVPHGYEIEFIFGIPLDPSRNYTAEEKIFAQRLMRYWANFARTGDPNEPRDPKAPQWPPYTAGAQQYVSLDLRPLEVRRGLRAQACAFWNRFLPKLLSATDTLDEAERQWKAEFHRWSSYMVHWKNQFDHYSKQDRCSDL

In the case of `CC(C)(C)C(=O)C(=O)O`, the Potency entry in assay [1], in assay [2], in assay [3] and in assay [4] was “inactive” each time.

In the case of `CO/N=C(/C(=O)N[C@@H]1C(=O)N2C(C(=O)O)=C(Cn3nnc(C)n3)CS[C@H]12)c1csc(N)n1`, the Potency entry in assay [1], in assay [2], in assay [3] and in assay [4] was “inactive” in each case.

On to `CCOC(=O)COC(=O)c1ccccc1C(=O)OCC`, for which the Potency result in assay [1], in assay [2], in assay [3] and in assay [4] was “inactive” throughout.

Consider `Nc1ccc(C(=O)N2CC3CC(CN(Cc4ccccc4)C3)C2)cc1`, for which the Potency result in assay [1], in assay [2], in assay [3] and in assay [4] was “inactive” throughout.

`N[C@@H](Cc1cc(I)c(O)c(I)c1)C(=O)O`: the Potency result in assay [1], in assay [2], in assay [3] and in assay [4] was “inactive” in each case.

Take `Cc1ccccc1S(N)(=O)=O`: the Potency result in assay [1], in assay [2], in assay [3] and in assay [4] was “inactive” throughout.

With `COC(=O)c1ccccc1O`, the Potency result in assay [1], in assay [2], in assay [3] and in assay [4] was “inactive” in each case.

For the molecule `CC(=O)OCC=C(C)C`, the Potency entry in assay [1], in assay [2], in assay [3] and in assay [4] was “inactive” each time.

`C=C(C)C(=O)OCC1CCCO1` (stereo not drawn): the Potency result in assay [1], in assay [2], in assay [3] and in assay [4] was “inactive” each time.

As for `CCCCC/C=C/C=C/C=O`, the Potency result in assay [1], in assay [2], in assay [3] and in assay [4] was “inactive” throughout.

With `CC/C=C\CCOC(=O)CC`, the Potency entry in assay [1], in assay [2], in assay [3] and in assay [4] was “inactive” each time.

Turning to `CCCCOCCO`, the Potency result in assay [1], in assay [2], in assay [3] and in assay [4] was “inactive” each time.

For `NC(=O)NS(=O)(=O)c1ccc(N)cc1`, the Potency result in assay [1], in assay [2], in assay [3] and in assay [4] was “inactive” throughout.

For `CC(C)OP(=O)(CP(=O)(OC(C)C)OC(C)C)OC(C)C`, the Potency result in assay [1], in assay [2], in assay [3] and in assay [4] was “inactive” throughout.

With `C=C(C)C1CC=C(C)C(=O)C1` (stereo not drawn), the Potency result in assay [1], in assay [2], in assay [3] and in assay [4] was “inactive” in each case.

`CC(=O)OC/C=C(/C)CCC=C(C)C`: the Potency entry in assay [1], in assay [2], in assay [3] and in assay [4] was “inactive” in each case.

Take `C=C(C)C(=O)O[C@H]1C[C@@H]2CC[C@@]1(C)C2(C)C`: the Potency entry in assay [1], in assay [2], in assay [3] and in assay [4] was “inactive” each time.

Turning to `CCC1COC(=O)O1` (stereo not drawn), the Potency result in assay [1], in assay [2], in assay [3] and in assay [4] was “inactive” throughout.

Regarding `COc1ccc(NC(C)=O)cc1N`, the Potency entry in assay [1], in assay [2], in assay [3] and in assay [4] was “inactive” in each case.

Take `CCCCCCCCCCCCCC`: the Potency result in assay [1], in assay [2], in assay [3] and in assay [4] was “inactive” each time.

With `CC(=O)Oc1ccccc1C(=O)Nc1ncc([N+](=O)[O-])s1`, the Potency result in assay [1], in assay [2], in assay [3] and in assay [4] was “inactive” each time.

For `O=C1CCCCC1C1CCCCC1` (stereo not drawn), the Potency result in assay [1], in assay [2], in assay [3] and in assay [4] was “inactive” each time.

On to `O=C1Nc2ccccc2C1=O`, for which the Potency entry in assay [1], in assay [2], in assay [3] and in assay [4] was “inactive” throughout.

For `COC(=O)CCCC(=O)O`, the Potency result in assay [1], in assay [2], in assay [3] and in assay [4] was “inactive” each time.

For the molecule `O=c1[nH]c2ccc(Cl)cc2o1`, the Potency entry in assay [1], in assay [2], in assay [3] and in assay [4] was “inactive” throughout.

Regarding `NC(=O)N[C@@H](CCC(=O)O)C(=O)O`, the Potency result in assay [1], in assay [2], in assay [3] and in assay [4] was “inactive” in each case.

As to `COc1ccccc1NC(=O)CC(C)=O`, the Potency result in assay [1], in assay [2], in assay [3] and in assay [4] was “inactive” throughout.

Take `CCCC(C)CCC(C)=O` (stereo not drawn): the Potency result in assay [1], in assay [2], in assay [3] and in assay [4] was “inactive” throughout.

On to `CC1COC(=O)O1` (stereo not drawn), for which the Potency entry in assay [1], in assay [2], in assay [3] and in assay [4] was “inactive” throughout.

For the molecule `C[C@]12CC[C@@H]3c4ccc(O)cc4CC[C@H]3[C@@H]1C[C@@H](O)[C@@H]2O`, the Potency entry in assay [1], in assay [2], in assay [3] and in assay [4] was “inactive” throughout.

`O=C1Nc2cc(Cl)ccc2Oc2ccccc21`: the Potency result in assay [1], in assay [2], in assay [3] and in assay [4] was “inactive” each time.

With `CNC(=S)N(C)C`, the Potency entry in assay [1] and in assay [4] was “inactive” throughout. The Potency in assay [2] is 63.9 µM (active) and inactive; in assay [3], 32 µM (active) and inactive.

As to `C=C(C)C(=O)OCCOP(=O)(O)O`, the Potency result in assay [1], in assay [2], in assay [3] and in assay [4] was “inactive” in each case.

`C[C@@H](N)C(=O)O`: the Potency entry in assay [1], in assay [2], in assay [3] and in assay [4] was “inactive” in each case.

For the molecule `CC1=NN(c2ccc(C(=O)O)cc2)C(=O)C1`, the Potency entry in assay [1], in assay [2], in assay [3] and in assay [4] was “inactive” each time.

As to `O=C1C(N(CO)C(=O)NCO)N(CO)C(=O)N1CO` (stereo not drawn), the Potency result in assay [1], in assay [2], in assay [3] and in assay [4] was “inactive” throughout.

In the case of `CC(=O)Oc1cccc2c1C(=O)c1c(OC(C)=O)cc(C(=O)O)cc1C2=O`, the Potency result in assay [1], in assay [2], in assay [3] and in assay [4] was “inactive” throughout.

For the molecule `CC[N+](CC)(CC(=O)Nc1c(C)cccc1C)Cc1ccccc1` (tested in a mixture with another compound), the Potency result in assay [1], in assay [2], in assay [3] and in assay [4] was “inactive” in each case.

Turning to `C=C(C)C(=O)OCCN(C)C`, the Potency result in assay [1], in assay [2], in assay [3] and in assay [4] was “inactive” in each case.

Take `CN1CCC[C@@H]1Cc1c[nH]c2ccc(CCS(=O)(=O)c3ccccc3)cc12`: the Potency result in assay [1], in assay [2], in assay [3] and in assay [4] was “inactive” in each case.

As to `CC(C#N)(CCC(=O)O)N=NC(C)(C#N)CCC(=O)O` (stereo not drawn), the Potency result in assay [1], in assay [2], in assay [3] and in assay [4] was “inactive” each time.

Turning to `CCCCCCCCCCCCCCCCCCOCCO`, the activity, negative = inhibition in assay [1] was 0.0969% [at 23.6 µM] (inactive). The values for the activity change, negative = inhibition in assay [2], in assay [3] and in assay [4] were 1.34% [at 23.6 µM] (inactive), -1.79% [at 23.8 µM] (inactive) and 0.112% [at 23.6 µM] (inactive), respectively.

For the molecule `CCCc1c(OCCCOc2ccc(OCC(=O)O)cc2)ccc(C(C)=O)c1O`, the Potency result in assay [1], in assay [2], in assay [3] and in assay [4] was “inactive” throughout.

On to `O=C(O)CC(O)C(=O)O` (stereo not drawn), for which the Potency result in assay [1], in assay [2], in assay [3] and in assay [4] was “inactive” in each case.

`O=[N+]([O-])c1cc(N(CCO)CCO)ccc1NCCO`: the Potency result in assay [1], in assay [2], in assay [3] and in assay [4] was “inactive” in each case.

As to `O=C1O[C@H](CO)[C@@H](O)[C@H](O)[C@H]1O`, the Potency entry in assay [1], in assay [2], in assay [3] and in assay [4] was “inactive” throughout.

In the case of `O=C(O)c1cc(Cl)cc(Cl)c1O`, the Potency result in assay [1], in assay [2], in assay [3] and in assay [4] was “inactive” each time.
